{"source": "PubChem BioAssay (Tox21)", "note": "Inconclusive results are not listed. Unmarked numbers belong to inactive results. Activity calls are given as the source filed them. The call rests on the fitted dose curve; in most records, active means well fitted cell-killing curve with a large enough effect in the repeat runs; inconclusive means weak or mixed curves, or effect the other way; inactive means flat fitted curve, though single readings scatter. On the % scale 0 is the no-effect control and ±100 the full control effect; potency means the concentration at half of the fitted maximal effect."}
{"experiment": "cAMP Responsive Elements (CRE) small molecule antagonists, cell-based qHTS assay: qHTS cell viability counter screen (AID 2060913); further: nearly all actives have a fitted effect of over 40% in size", "conditions": "CRE-bla HEK293T viability, CellTiter-Glo luminescence, 5 h; series mostly up to 92.4 µM; viability change, negative = cytotoxic: at the top concentration", "method_in_brief": "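Steps: cells plated and held 18 hrs at 37 C/5% CO2; compounds and NKH477 (0.25 uM final) added; 3 hrs incubation; reporter substrate read; CellTiter-Glo added to measure cytotoxicity by luminescence.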"}
{"molecule": "C[C@H]1C[C@H]2[C@@H]3CCC4=CC(=O)C=C[C@]4(C)[C@@]3(F)[C@@H](O)C[C@]2(C)[C@@]1(O)C(=O)CO", "Potency": "inactive"}
{"molecule": "CCCCCCOC(=O)NC(=N)c1ccc(NCc2nc3cc(C(=O)N(CCC(=O)OCC)c4ccccn4)ccc3n2C)cc1", "Potency": "26.6 µM (active)"}
{"molecule": "O=S(c1cc(Cl)cc(Cl)c1O)c1cc(Cl)cc(Cl)c1O", "viability change, negative = cytotoxic": "1.02% [at 42.5 µM]"}
{"molecule": "C=C(C)C(=O)NCCC[N+](C)(C)C", "viability change, negative = cytotoxic": "-0.128%"}
{"molecule": "COc1cc(Cl)ccc1Oc1ccc(Cl)cc1Cl", "viability change, negative = cytotoxic": "-16.5%"}
{"molecule": "CC(=O)N(CC(O)CO)c1c(I)c(C(=O)NCCO)c(I)c(C(=O)NCC(O)CO)c1I", "note": "(configuration not stated)", "viability change, negative = cytotoxic": "-4.75% [at 42.5 µM]"}
{"molecule": "CN1CCCC(n2nc(Cc3ccc(Cl)cc3)c3ccccc3c2=O)CC1", "note": "(configuration not stated)", "viability change, negative = cytotoxic": "-1.4% [at 42.5 µM]"}
{"molecule": "COCCCOc1ccnc(CS(=O)c2nc3ccccc3[nH]2)c1C", "note": "(configuration not stated)", "Potency": "inactive"}
{"molecule": "CC(C)CCCC(C)CCO", "note": "(configuration not stated)", "viability change, negative = cytotoxic": "6.16%"}
{"molecule": "CC1=C(Br)C(=O)C(Br)=C/C1=C(/c1ccccc1S(=O)(=O)O)c1cc(Br)c(O)c(Br)c1C", "viability change, negative = cytotoxic": "-12.3% [at 42.5 µM]"}
{"molecule": "Cc1cn([C@@H]2O[C@H](CO)[C@@H](O)[C@@H]2F)c(=O)[nH]c1=O", "viability change, negative = cytotoxic": "-1.86% [at 42.5 µM]"}
{"molecule": "O=C(O)Cc1ccc(-c2ccccc2)cc1", "viability change, negative = cytotoxic": "5.25% [at 42.5 µM]"}
{"molecule": "COC(=O)C(c1ccccc1Cl)N1CCc2sccc2C1", "note": "(configuration not stated)", "viability change, negative = cytotoxic": "0.0696% [at 42.5 µM]"}
{"molecule": "O=C(O)CNC(=O)c1ccccc1", "viability change, negative = cytotoxic": "-0.485% [at 42.5 µM]"}
{"molecule": "CC(C)(C)c1cc(CO)cc(C(C)(C)C)c1O", "viability change, negative = cytotoxic": "-10.7%"}
{"molecule": "CN(C)CCCNCCCN", "viability change, negative = cytotoxic": "-7.43%"}
{"molecule": "Brc1cc2ccccc2c2ccccc12", "viability change, negative = cytotoxic": "-8.24%"}
